From ChEMBL document CHEMBL3988442, “University of Dundee, Small-Polar-MMV Screening Library” (2021)
Screen size: about 85,000 compounds; about 440 (0.52%) showed an effect of 50% or more. Many of the other results were omitted from the sample, so strong results are more common in it than they were.

Assay: In vitro enzyme assay to detect hydrolysis of chlorophenol red-beta-D-[…] directly proportional to the number of Toxoplasma stably expressing beta-galactosidase
Format: functional, organism-based, Toxoplasma gondii
Set-up: scale not given: in the data most compounds retested in dose-response had high values

Row | SMILES | Percent Effect (50 µM) [%] | Percent Effect (10 µM) [%]
1 | CN(Cc1cc(C#N)cs1)Cc1nccn1C | -7.444 | –
2 | Cc1cc(C(=O)N(C)Cc2cccs2)nc(N2CCCC2)n1 | – | 6.801
3 | Cn1nc(C(=O)NC2CCCC2)cc1NC(=O)C1CC1 | – | -6.404
4 | CC(=O)Nc1ccc(CN2CCCOC(C)C2)cc1 (stereo not drawn) | 52.96 | –
5 | Cc1cc(C)n(CC2CCCN2CCCS(N)(=O)=O)n1 (stereo not drawn) | – | -7.895
6 | COc1ccc(CNC(=O)CC2CCNC2)c(OC)c1 (stereo not drawn) | -8.79 | –
7 | CCc1ccccc1-n1c(CNC)n[nH]c1=O | 9.34 | –
8 | NCc1ccc(-n2cc(Cl)cn2)cc1 | -34.41 | –
9 | CN(C)Cc1cccc(C(=O)N[C@@H]2CCOC[C@H]2O)c1 | -6.19 | –
10 | O=C1c2ccc(F)cc2C(=O)N1Cc1ccno1 | 5.807 | –
11 | CCc1ccc(-c2cc(C(F)(F)F)nc(N3CCC(N)CC3)n2)cc1 | – | 99.66
12 | CC(=O)c1ccc2c(c1)CCC(=O)N2C | 4.842 | –
13 | COc1cccc(-c2noc(C3CCN(Cc4ccccc4F)C3)n2)c1.Cl (stereo not drawn) | – | 11.37
14 | CCCNC(=O)CCNC(=O)Nc1cc(C)cc(C)n1 | 12.25 | –
15 | CCN1CCCC1CNS(=O)(=O)CCCC#N (stereo not drawn) | -20.61 | –
16 | COC(=O)c1snc(-c2ccccc2)c1N | 3.849 | –
17 | CC(CCNC(=O)CCc1cccnc1)n1ccnc1 (stereo not drawn) | -1.131 | –
18 | COc1cccc(CO)c1C | -13.36 | –
19 | CN(C)C(=O)CN(C)c1ncc(C(F)(F)F)cc1Cl | 0.3926 | –
20 | CCc1nnc(NC(=O)c2ccc(S(=O)(=O)NC)o2)s1 | -1.635 | –
21 | CCOC(=O)C(O)c1cc(Br)c2c(c1)OCO2 (stereo not drawn) | 60.1 | –
22 | CCO[C@@H]1COCC[C@H]1NC(=O)c1cncn1C | 0.586 | –
23 | O=C1NC(c2cc[nH]n2)Nc2ncccc21 (stereo not drawn) | -9.997 | –
24 | CCNC(=O)CN1CCN(Cc2cccnc2N)CC1 | 3.908 | –

Row | SMILES | Percent Effect (50 µM) [%] | Percent Effect (10 µM) [%]
25 | CC(C)NC(=O)CCN1CCC(CN2CCCC2)CC1 | 15.46 | –
26 | CC(C)COCCN1CCN(Cc2ccon2)CC1 | 0.7264 | –
27 | CCn1nc(C)c2nc(C)nc(NCCc3ccc(C)cc3)c21 | – | 34
28 | Cc1cccc(OCCc2noc(C3CNC3)n2)c1 | 82.99 | –
29 | CC(C)(C)OC(=O)N(CCNS(=O)(=O)N1CCOCC1)C1CC1 | – | -6.418
30 | Cc1cc(CN)sc1C | 12.43 | –
31 | CC(=O)Nc1ncc(Br)s1 | 8.521 | –
32 | COC1CNc2ccccc2C1 (stereo not drawn) | -15.01 | –
33 | O=C(NC1CCc2ccc(F)cc21)c1c[nH]nn1 (stereo not drawn) | 10.36 | –
34 | CC(C)COCCC(=O)Nc1c(-c2ccc(F)cc2)ncn1C | – | 2.891
35 | O=c1[nH]cccc1-c1nccc(C2(c3ccccc3Cl)CCNCC2)n1 | – | 22.57
36 | CCc1cccc(OCC(=O)N2CCCC(n3cncn3)C2)c1 (stereo not drawn) | – | 61.63
37 | CCOCCNc1nc(-c2ccncc2)nc2c1CCNCC2 | – | -6.442
38 | CC1CCCCN1C(=O)NCCNC(=O)c1ccn[nH]1 (stereo not drawn) | -2.19 | –
39 | COc1cc(CN)ccc1OCC(N)=O | 19.26 | –
40 | CCCC(N)C(=O)N(C)Cc1cccc(N(C)C)c1 (stereo not drawn) | 89.59 | –
41 | CCC(C(=O)Nc1ccc(C)cc1)N(C)C (stereo not drawn) | -1.57 | –
42 | Cc1nc(C)c(CNC(=O)c2ccnnc2)s1 | -0.5239 | –
43 | CCn1cc(S(=O)(=O)NCC2CCN(C3CC3)C2)cn1 (stereo not drawn) | 3.955 | –
44 | O=C(Nc1ccc(-n2nccn2)cc1)N1CCC(O)C1 (stereo not drawn) | -2.451 | –
45 | CN(C)C(=O)CNC(CO)c1ccc(Cl)c(F)c1 (stereo not drawn) | 52.18 | –
46 | O=C(N1CCOCC1)[C@@]12CCO[C@@H]1CCN(C1CCOCC1)C2.O=C(O)C(F)(F)F | – | 86.48
47 | Cc1noc(CN(C)Cc2cncn2C(C)C)n1 | -12.13 | –
48 | CC[C@H](C)[C@H](N)C(=O)NCCc1noc(CO)n1 | 11.28 | –

Row | SMILES | Percent Effect (50 µM) [%] | Percent Effect (10 µM) [%]
49 | O=C(Nc1ccc2c(c1)OCO2)N1CCOCC1 | -3.838 | –
50 | CCS(=O)(=O)NCCNCc1ccc(Cl)cc1F | -9.661 | –
51 | CC(C)(C)NC(=O)CNC(C)(C)c1nccs1 | -6.241 | –
52 | CCS(=O)(=O)CCNC1CCN(c2nc3ccc(Cl)cc3s2)CC1 | – | 6.923
53 | COCCC1(CN2CCCC(C(N)=O)C2)CCC1 (stereo not drawn) | -0.683 | –
54 | CCn1ccnc1CN(C)CCC(=O)NC(C)C | 14.34 | –
55 | CC(C)OCCOCC(O)CN(C)Cc1cccnc1 (stereo not drawn) | -1.887 | –
56 | CN1CCc2nc(NC(=O)c3cncc(Br)c3)sc2C1 | -4.285 | –
57 | CCNC(C)(C)C(=O)N(C)Cc1ccc(OC)c(F)c1 | 94.51 | –
58 | Cc1cncc(C(N)=O)c1 | 97.16 | –
59 | N#CC[C@@H](N)c1ccccc1 | -6.546 | –
60 | COC(=O)N1CCC(Nc2nnc(C(F)(F)F)s2)CC1 | 9.072 | –
61 | CCNC(=O)NCc1nn(CCN2CCCC2)c(=O)c2ccccc12 | – | 21.21
62 | O=C1CC(C(=O)N2CCOC3(CCCC3)C2)CCN1 (stereo not drawn) | -8.974 | –
63 | Nc1nnc(SCc2cn3ccccc3n2)s1 | -6.062 | –
64 | O=C(CCC1CCCCC1)NCc1c[nH]nn1 | 1.133 | –
65 | O=C(NCc1nccs1)c1csc(NC2CC2)n1 | 6.462 | –
66 | N#CCC(=O)Nc1ccc(N2CCOCC2)cc1 | -1.188 | –
67 | COCc1ccc(C(=O)N2CCN(CCS(C)(=O)=O)CC2)cc1 | – | -0.2262
68 | Cc1cc(NC(=O)NCc2cccnc2OC2CCCC2)n(C)n1 | – | -3.087
69 | O=C(N1CCOCC1)[C@@]12CCO[C@@H]1CCN(C1CCCCC1)C2.O=C(O)C(F)(F)F | – | -8.917
70 | CC(C)n1nc2c(cc1=O)CN(c1ncnc3sccc13)CC2 | – | 1.477
71 | CCCc1ccc(C(=O)N[C@@H]2CCOC[C@H]2O)cc1 | 64 | –
72 | c1ccc(-c2ncn(CCCN3CCOCC3)c2-c2ccncc2)cc1 | – | 36.16

Row | SMILES | Percent Effect (50 µM) [%] | Percent Effect (10 µM) [%]
73 | COCCN(CCOC)CC(=O)N(C)C | 56.58 | –
74 | CCC(C)(O)CCN (stereo not drawn) | 17.18 | –
75 | CN(CCOc1ccc(Cl)cc1)CCC(N)=O | -5.352 | –
76 | CCc1cnc(CNC(=O)NCc2cnn(C)c2)s1 | -4.497 | –
77 | Cc1cc(C(=O)Nc2cnn(C)c2)on1 | 0.4555 | –
78 | CC(C)Nc1cc(-c2c[nH]nc2C2CCN(C(=O)C3CC3)C2)ccn1 (stereo not drawn) | – | 77.26
79 | CCc1ccc(C(=O)N2CCN(CCS(C)(=O)=O)CC2)o1 | – | -13.13
80 | CCNC(=O)CN1CCCC(c2nccn2CC)C1 (stereo not drawn) | 95.83 | –
81 | CC(C)CNC(=O)CSc1n[nH]c(-c2ccccn2)n1 | 52.47 | –
82 | CC(Nc1ncnc2c1cnn2C)c1ccncc1 (stereo not drawn) | 10.45 | –
83 | Cc1cscc1C(=O)NCCc1cncn1C | -7.221 | –
84 | COCCNc1nc(-c2ccc(S(N)(=O)=O)cc2)cs1 | 33.23 | –
85 | CC(C(N)=O)N1CCN(C(=O)c2ccc(Br)cc2)CC1 (stereo not drawn) | 3.88 | –
86 | CCNC(=O)N1CCC(NC(=O)c2ccc(C)o2)CC1 | -1.852 | –
87 | COc1ccc(NCC(=O)N2CCNC(=O)C2)c(C)c1 | 52.04 | –
88 | NCC(=O)N1CCCC(CCc2ccc(F)c(F)c2)C1 (stereo not drawn) | 39.41 | –
89 | COc1c(CNC2CCOc3ccccc32)c(C(C)C)nn1C (stereo not drawn) | – | 0.6462
90 | COC(=O)c1ccc2c(-c3ccnc(NCCO)n3)c[nH]c2c1 | – | 29.45
91 | COc1ccc(C(C)N(C)Cc2c(C3CC3)[nH]c3ncccc23)cc1.Cl (stereo not drawn) | – | 65.16
92 | CCSCCC(C)N(C)C(=O)c1ccn(C)c(=O)c1 (stereo not drawn) | -4.294 | –
93 | CN1CCCCC1CCC(=O)NCCc1ccncc1 (stereo not drawn) | 15.39 | –
94 | NS(=O)(=O)CC1CCN(C(=O)Nc2ccccc2)CC1 | 13.92 | –
95 | Cc1cc(C)c(C#N)c(N2CCC(Cc3ccccc3)CC2)n1 | – | -2.69
96 | O=C(CN1C(=O)CC2(CCCCC2)C1=O)NC1CC1 | -7.096 | –

Row | SMILES | Percent Effect (50 µM) [%] | Percent Effect (10 µM) [%]
97 | COCCNC(=O)c1cc2cc(C)ccc2n1C | 2.035 | –
98 | O=C(CN1CCn2ccnc2C1)Nc1ccc(Cl)cn1 | -8.564 | –
99 | CC1COc2ccccc2N1CC(N)=O (stereo not drawn) | -5.521 | –
100 | NCCNc1ccc2ccccc2n1 | -5.159 | –
101 | CCn1cc(C(=O)NCCCC(N)=O)c2ccccc21 | -17.15 | –
102 | Cc1ccc2c(c1)C(=O)CCCS2(=O)=O | -6.954 | –
103 | CCN1CCN(c2nnc(-c3ccccn3)s2)CC1 | 1.346 | –
104 | CC(C)OCCN1CCN(C(=O)c2cc[nH]n2)CC1 | -2.714 | –
105 | CCC(CO)Nc1ncc(C(F)(F)F)cc1Cl (stereo not drawn) | -11.03 | –
106 | CCC(=O)NC1CCN(C(=O)c2ccco2)CC1 | -8.488 | –
107 | O=C(CCn1cccn1)Nc1cncc(Br)c1O | -6.766 | –
108 | COc1ccc(CN(C)C(=O)C2CC2)cc1F | 5.333 | –
109 | Cn1nnnc1SCCNC(=O)c1cc(Cl)ccc1F | 98.81 | –
110 | COc1cc2cc(C(=O)N[C@@H](C)C(=O)O)n(C)c2c(OC)c1OC | – | -3.586
111 | COCCN(Cc1cccs1)C(=O)CC1CCNC1 (stereo not drawn) | 11.69 | –
112 | COCC1(C(=O)N2C[C@@H](N)C[C@H]2C(=O)NC(C)C)CC1 | -6.582 | –
113 | COc1ccc(C(=O)NCCCOC(C)c2ccccc2)c(OC)c1 (stereo not drawn) | – | 61.13
114 | O=C(CC1CSCCN1)NCCc1ccc(F)cc1F (stereo not drawn) | 0.8144 | –
115 | CSCC(=O)NC(C1CCNCC1)[C@H]1C[C@@H](O)C1 (stereo partly drawn) | 54.38 | –
116 | CC(=O)Nc1ncc(S(=O)(=O)N2CCC(C)CC2)s1 | – | -14.89
117 | O=C(O)C1CCCN1c1nc(-c2ccc(Cl)c(Cl)c2)cc(C(F)(F)F)n1 (stereo not drawn) | – | 13.78
118 | CCN(CC)c1nc(Nc2cccc(C(C)O)c2)nc2ccccc12 (stereo not drawn) | – | 95.47
